High-throughput results as filed in PubChem.
Compounds with a hit are over-represented: about 3.1% of the library has one in this group of screens.
EWS-Fli block: EWS/Fli transcriptional activity inhibition. A673 NR0B1-luciferase reporter, viability-normalised. inhibition, % at 12.6 µM. 350,000 compounds, 0.67% hits;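 active = mean inhibition of at least 50% after viability correction, with every replicate also passing that limit; inconclusive = mean reaches 50% but only one of two replicates passes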;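 note: firefly luciferase signal divided by Alamar Blue viability fluorescence both relative to DMSO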
INS-1E GSIS act: GLuc luminescence reporter in INS-1E cells, primary screen for activators of glucose-dependent secretion of insulin | INS-1E GLuc reporter insulin secretion, 2-3 h | activation, % at 16.6 µM | 370,000 compounds, 0.61% hits;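 active = lowest replicate activation of at least 40%, so every replicate reaches that level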;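 note: 0% = median of neutral control wells and 100% = median of IBMX positive control wells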
miR122 inh: miR-122 inhibition in Huh7 cells. Huh7 miR-122 Renilla luciferase sensor, 48 h; neutral wells = 0, positive control = 100. activation (reporter increase), % at 12.5 µM. 340,000 compounds, 0.3% hits;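 active = mean replicate activation score at least 90 and every replicate individually at or above 90; inconclusive = only one of the two criteria met; inactive = neither criterion met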;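 note: higher luciferase means less miR-122 activity so hits act as miR-122 inhibitors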
Env fusion inh: inhibitors of HIV Env-mediated cell fusion | HeLa-JRFL Env/CEM21 cell fusion, luciferase | inhibition, % at 12.3 µM | 360,000 compounds, 1.1% hits | AID 651610;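 active = mean replicate inhibition score of at least 50 and every replicate individually at or above 50; inconclusive = only one of the two criteria met; inactive = mean below 50 and not all replicates reaching 50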;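 note: 0% = plate neutral controls and 100% = maraviroc near 300 nM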
PAX8 reporter: PAX8 transcriptional activity inhibition; RMG-I TPO-luciferase reporter, SteadyGlo, 24 h; inhibition, % at 12.6 µM; 360,000 compounds, 1.2% hits;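 active = mean replicate inhibition at least 60% with every replicate also reaching 60%; inconclusive = only one of the two criteria is met; inactive = mean below 60% and not all replicates reaching 60%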;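 note: luciferase light reporting Pax8 driven TPO promoter activity; plate controls were median of neutral control wells for no effect and mitoxantrone controls for full effect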
C2C12 statin: suppression of simvastatin myotoxicity. C2C12 myotubes + simvastatin, ATP luminescence, 48 h; scaled: DMSO 0, geranylgeraniol control 100. rescue of ATP level, % at 7.49 µM. 330,000 compounds, 0.78% hits;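 active = mean ATP rescue above about 67%, or every replicate alone reaching that limit, limit read from the data, passing the limit was not always enough; inconclusive = no clear call, values can overlap the other calls; inactive = mean under the limit and some replicate under it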;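 note: myotubes were challenged with 10 µM simvastatin during compound exposure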
Starred values were filed as active, the others as inactive; u = inconclusive; x = not tested or not shown; [ ] = remark or other dose.

SMILES	EWS-Fli block	INS-1E GSIS act	miR122 inh	Env fusion inh	PAX8 reporter	C2C12 statin
Cc1ccnc(NC(=S)NC(=O)c2cncc(Br)c2)c1	x	5.4	x	-10.7	-164.3	x
CC(C)(C)C(=O)C1=C(O)C(=O)N(Cc2ccccc2)C1c1ccccc1F (configuration not stated)	-0.4	-6.9	238.7*	5.3	-8.1	-8.2
C[C@H]1CN([C@@H](C)CO)S(=O)(=O)c2ccc(C#CC3CC3)cc2O[C@@H]1CN(C)C(=O)CN(C)C	3.5	-2.7	-7.0[16.7 µM]	-3.3[16.7 µM]	x	-4.0
CCn1c(SCC(=O)N2CCCC2)nnc1-c1ccc(N)cc1	x	x	-0.3	x	x	123.9*
Cc1ccc(NC(=O)c2ccc(OCC3CCCO3)cc2)c(C)c1 (configuration not stated)	x	31.6	x	-16.5	8.3	x
CCCCCCNC(=O)O[C@H]1Cn2c(=O)n(CCCCCC)c(=O)n2[C@@H]2CN(S(=O)(=O)c3ccc(C)cc3)C[C@]12O	-2.7	-31.2	-8.2	8.4	33.9	16.3
O=C(N/N=C/c1ccncc1)c1ccccn1	-33.2	6.3	-1.1	-5.5	-68.1	2.7
CCOc1cc2c3c(c1)C(C)CC(C)(C)N3C(=O)C2=O (configuration not stated)	x	-16.3	4.0	103.5*	x	52.5
C[C@H](CO)N1C[C@H](C)[C@H](CN(C)C(=O)NC2CCCCC2)OCCCC[C@H](C)Oc2ccc(NC(=O)C3CCCCC3)cc2C1=O	3.7	-21.2	-2.2[16.7 µM]	-78.2[16.7 µM]	13.1	7.4
Cc1ccc(NS(=O)(=O)c2ccc3c(c2)N(C)CCO3)cc1	x	0.8	x	3.9	15.3	-1.7
Nc1nnnn1NCc1cccc(OCc2ccccc2)c1	x	x	3.0	11.8	-1.1	104.2*
Cc1cccc(C(=O)Oc2ccccc2C2C[C@]3(C)CC(=O)NC3N2C(=O)c2cccc(C)c2)c1 (some centres not stated)	x	x	6.0	47.9*	11.4	x
COc1ccc(-c2csc(N(CC3CCCO3)C(=O)c3ccc(C)cc3)n2)cc1 (configuration not stated)	x	x	-4.6	48.6*	7.7	4.1
CC(C)NC(=O)N(C)C[C@H]1OCCCC[C@H](C)Oc2ccc(NC(=O)C3CCCCC3)cc2C(=O)N([C@H](C)CO)C[C@H]1C	x	1.3	1.2[16.7 µM]	1.6[16.7 µM]	-9.3	x
Cc1nc(N/N=C/c2ccccn2)sc1C	u	3.0	x	106.9*	72.9*	x
O=C(NNC(=O)C1CCN(S(=O)(=O)c2cccc(C(F)(F)F)c2)CC1)C1CC1	-6.9	-2.1	x	9.8	4.4	x
CC(C)NC(=O)N(C)C[C@@H]1Oc2ccc(NS(C)(=O)=O)cc2CC(=O)N([C@H](C)CO)C[C@@H]1C	3.8	23.0	4.5[16.7 µM]	x	11.2	0.1
COc1cccc(NC(=O)Nc2nc(-c3ccc(OC)c(OC)c3)cs2)c1	64.6*	3.0	-26.5	-229.3	104.5*	-97.9
CC(C)CN(C(=O)c1ccc(S(=O)(=O)N2CCCCC2)cc1)C1CCS(=O)(=O)C1 (configuration not stated)	5.6	17.4	x	69.7*	0.4	x
C[C@H]1CN([C@@H](C)CO)C(=O)c2cccc(NC(=O)Nc3ccc(F)cc3)c2O[C@H]1CN(C)S(=O)(=O)c1ccc(Cl)cc1	13.1	-20.8	-10.4[16.7 µM]	x	66.7*	2.7
CC(C)(C)S(=O)N1Cc2cc(C(=O)NCC(F)(F)F)nc(-c3cccc(-c4cccc(F)c4)c3)c2[C@@H]1CCO (some centres not stated)	19.7	-4.4	4.3	-8.6	70.1*	0.2
C/C=C/c1ccc(C2[C@@H]3CN(S(=O)(=O)c4ccccc4)C[C@H]2N3)cc1 (some centres not stated)	29.8	10.2	x	x	0.9	x
C[C@@H]1CN([C@@H](C)CO)C(=O)c2cccc(NC(=O)C3CC3)c2O[C@H]1CN(C)S(C)(=O)=O	-0.1	11.1	-8.2[16.7 µM]	10.5[16.7 µM]	-3.3	-2.2
COCCNc1nc(N)c([N+](=O)[O-])c(NCC2CCCO2)n1 (configuration not stated)	x	54.0*	-22.2	-67.8	5.6	3.9
CS(=O)(=O)Nc1ccc2c(c1)[C@@H]1C[C@@H](CC(=O)NCc3ccc(-c4ccccc4)cc3)O[C@@H](CO)[C@@H]1O2	56.6*	-19.5	69.4[16.7 µM]	x	81.9*	-49.8
SMILES	EWS-Fli block	INS-1E GSIS act	miR122 inh	Env fusion inh	PAX8 reporter	C2C12 statin
COCC(C)NS(=O)(=O)c1ccc(C)cc1 (configuration not stated)	x	x	0.8	-82.0	5.4	141.5*
COc1ccccc1NS(=O)(=O)c1ccc(Br)s1	x	x	59.7	-37.9	1.2	3.4
CCn1c(C)cs/c1=N\S(=O)(=O)c1ccccc1	5.4	8.7	10.1	-7.9	-8.8	2.6
COc1cc2c(cc1OC)C(=O)N1[C@H]3c4ccccc4OC[C@@H]3[C@H](c3ccccc3)[C@]1(C)C(=O)N2	13.8	-24.5	x	66.4*	8.7	17.7
Cc1noc(C)c1S(=O)(=O)N(C)C[C@H]1Oc2ccc(NC(=O)NC3CCCCC3)cc2CC(=O)N([C@H](C)CO)C[C@@H]1C	4.4	3.1	3.0[16.7 µM]	2.0[16.7 µM]	1.0	-35.9
COc1ccccc1N1CCN(Cc2ccc(O)c3ncccc23)CC1	x	-25.8	-12.7	74.8*	x	4.7
CC(=O)Nc1sc(C)c(C)c1C(=O)OCC(=O)Nc1cc(S(C)(=O)=O)ccc1Cl	-2.9	55.7*	-2.0	13.2	26.4	-8.7
COC(=O)[C@]12CCCCC=C1N(Cc1ccccc1)C(=O)[C@H](CC(=O)N1CCN(C(=O)c3ccco3)CC1)C2	0.0	-14.3	x	-3.2	81.4*	x
CC1=C(N2CCOCC2)CCC1=O	-1.6	7.7	x	-5.0	1.7	1.6
O=C(O)COc1ccc2c3c(c(=O)oc2c1)CCC3	x	130.5*	-5.3	x	x	116.7*
CN1C(=O)c2cc(NC(=O)Cc3cccs3)ccc2OC[C@@H]2O[C@H](CC(=O)NCc3ccc(-c4ccccc4)cc3)CC[C@@H]21	11.7	x	188.3*[16.7 µM]	27.8[16.7 µM]	49.0	-1.9
COCC(=O)Nc1ccc2c(c1)OC[C@H](C)N(CC1CC1)C[C@H](C)[C@@H](OC)CN(C)C2=O	x	3.2	x	x	x	x
CN(C)CCNc1ccc(CO)c2oc3ccc(O)cc3c(=O)c12	55.3*	x	-11.0	44.0	x	x
Cc1ccc(Sc2c(CO)c(-c3ccccc3)nn2C)cc1	49.8	-14.7	x	-413.8	66.0*	x
Cc1ccc(-c2nn(Cc3ccccc3)cc2/C=C/C(=O)O)cc1C	x	-1.4	0.4	x	x	85.8*
O=c1[nH]c2ccccc2cc1CN(Cc1cccnc1)S(=O)(=O)c1ccc(Cl)cc1	-0.7	4.9	x	4.5	20.7	35.8
CCOC(=O)C1(Cc2ccc(OC)cc2)CCN(C(=O)CN2CCCCC2=O)CC1	-14.8	-3.8	-4.8	-10.6	91.9*	x
N#C[C@@H]1[C@H](c2ccc(C#CC3CCCCC3)cc2)[C@H](CO)N1S(=O)(=O)c1ccccc1	14.5	-11.6	x	-2.7[16.7 µM]	84.0*	-41.8
